This is one part of a sample in which hits are shown more often than they occur.
p53 reactivator = restores transcriptional activity of mutant p53; H1299 p53-A138V BP100-luciferase reporter, luminescence, 24 h; Potency, µM (doses to about 92.2 µM), for inactives: top-dose activity change, positive = activation, actives largely listed as activators; hit rate 0.063% among 320,000; AID 504706; active = well fitted activation curve with a large enough effect; inconclusive = small, poorly fitted or top-dose-only effect; inactive = no such curve, though single readings can be large or run the other way; also: potency is read from the fitted curve at half-maximal effect; % of control where 0% means no effect; nearly all actives have a fitted effect of over 45% in size
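p53-null H1299 cells stably carrying temperature-sensitive p53-A138V and a BP100-luciferase reporter were pinned with compounds (4-point, 1:5 series) and held 24 hrs at 37 deg C. Luminescence was read 10 min after detection reagent.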
Menin MLL FP FL = inhibitors of human menin-MLL interaction, wild-type MLL peptide; Fluorescence polarization, fluorescein-MLL peptide displacement from menin; FP activity change, % at 61.4 µM; 290,000 tested, under 10 active; active = well fitted curve in the direction sought with a large enough effect in the polarisation, not every such curve was filed as active; inconclusive = small, poorly fitted or top-dose-only effect, or effect the other way, or a change in a side signal; inactive = no such curve, though single readings can be large or run the other way; the % refers to the polarisation; also: % of control where 0% means no effect
Menin MLL FP TR = displaces Texas Red mutant MLL peptide from human menin; O00255; Potency, µM (doses to about 61.6 µM), inactives show at the top dose FP activity change, negative = inhibition, hits mostly inhibitors; hit rate 0.23% among 270,000; AID 1768; Menin + Texas Red MLL mutant peptide, fluorescence polarization; active = well fitted inhibition curve with a large enough effect in the polarisation, with a control signal flat, not every such curve was filed as active; inconclusive = small, poorly fitted or top-dose-only effect, or effect the other way, or a change in a side signal; inactive = no such curve, though single readings can be large or run the other way; the % refers to the polarisation; also: potency is read from the fitted curve at half-maximal effect; % of control where 0% means no effect
ClpP mod = qHTS Assay for Activators of ClpP; purified B. subtilis ClpP, FRET peptide cleavage, 20 min; AID 651965, 2013; hit rate 1.9% among 340,000; Potency, µM (series often up to 57.5 µM), without a hit: top-dose activity change, negative = active; ATP-dependent Clp protease proteolytic subunit (Bacillus subtilis (strain 168)), P80244; active = well fitted falling curve with a large enough effect; inconclusive = small, poorly fitted or top-dose-only effect; inactive = no such curve, though single readings can be large or run the other way; also: potency is read from the fitted curve at half-maximal effect; the source files actives as falling curves though it sought activators and does not explain the sign; nearly all actives have a fitted effect of over 65% in size
Target sequence (P80244 whole entry, looked up): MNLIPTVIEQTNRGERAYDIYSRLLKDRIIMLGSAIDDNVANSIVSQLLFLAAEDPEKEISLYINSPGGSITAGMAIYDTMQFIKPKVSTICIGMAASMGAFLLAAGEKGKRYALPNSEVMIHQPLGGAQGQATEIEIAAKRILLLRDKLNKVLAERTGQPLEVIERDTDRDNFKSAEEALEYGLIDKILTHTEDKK
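ClpP 10 microg/mL final, pH 8 Tris/KCl buffer with BSA, glycerol, Tween-20; compound pinned in; FRET-FV substrate; RT 20 min; Ex320/Em430; ΔFRET vs ADEP 5.8 microM, DMSO, no enzyme.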
CXXC DNA block = MLL CXXC-DNA interaction inhibition. Q03164. MLL-CXXC / FITC-HOXA9 DNA fluorescence polarization. Potency, µM (top dose mostly 115 µM), for inactives: top-dose activity change, negative = inhibition, hits mostly inhibitors. hit rate 0.037% among 290,000. AID 2662; active = well fitted inhibition curve with a large enough effect in the polarisation, with a control signal flat, not every such curve was filed as active; inconclusive = small, poorly fitted or top-dose-only effect, or effect the other way, or a change in a side signal; inactive = no such curve, though single readings can be large or run the other way; the % refers to the polarisation; also: potency is read from the fitted curve at half-maximal effect
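Fluorescence polarization: 7 uM MLL-CXXC (stock) preincubated 5 min with compounds, then 50 nM fluorescein-HOX-A9 DNA (stock) added; 30 min ambient. Buffer 50 mM Tris-HCl pH 7.5, 50 mM NaCl, 1 mM DTT, 0.05% BSA.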
* hit, by the source's call; u = inconclusive; x = no result shown.

SMILES	p53 reactivator	Menin MLL FP FL	Menin MLL FP TR	ClpP mod	CXXC DNA block
CCOC(=O)c1cc2c(=O)n3cccc(C)c3nc2n(CCCOC)c1=NC(=O)c1cccnc1	-2%	6	4%	16µM*	-7%
CN(C)C(CNC(=O)CCc1nc2sc3c(c2c(=O)[nH]1)CCCC3)c1ccccc1 (stereo not given)	-5%	x	x	28µM*	x
CCc1ccc2occ(CC(=O)Nc3c(C(=O)Nc4ccc(C)cc4)oc4ccccc34)c2c1	x	x	x	261%	x
Cc1cccc(NC(=O)c2ccccc2Br)n1	14%	1	-15%	-2%	0%
Cc1ccc2c(c1)ncc[n+]2CC(=O)c1ccc(F)cc1	x	x	x	-12%	x
C[N+]1(CC(=O)c2ccc(Br)cc2)CCOCC1	x	x	x	2%	x
Cc1cc(-c2ccc(Cl)cc2)n2nc(N)nc2n1	0%	2	13%	18µM*	2%
Cc1ccccc1NC(=O)c1oc2c(c1C)-c1nn(Cc3cccc(Cl)c3)cc1CC2	x	x	x	-13%	x
CC1CCN(C(=O)COC(=O)C2CCN(S(=O)(=O)c3c(Cl)cccc3Cl)CC2)CC1	25%	x	x	u	x
CCOC(=O)Nc1nnc(/C=C/c2ccc(OC)cc2)s1	7%	1	35%	13µM*	-1%
N#Cc1ccc(Oc2ccc(-c3cnc4ccccc4n3)cc2)cc1C#N	19%	-2	7%	20µM*	9%
COC(=O)c1cc(C)c(C)cc1NC1OC(CO)C(O)C1O (stereo not given)	x	x	x	3.5µM*	x
N#Cc1c(N)n(CCCN2CCOCC2)c2nc3ccccc3nc12	-11%	6	-7%	4.5µM*	-7%
O=C(CSCc1ccccc1Cl)N1CCN(c2ccccn2)CC1	11%	2	-8%	32µM*	15%
CCCCC(=O)OCCNC(=O)c1cc2ccccc2oc1=O	-15%	2	7%	25µM*	4%
Cc1noc(C)c1COC(=O)c1ccc(-c2nc3ccccc3s2)s1	3%	0	11%	20µM*	1%
COc1ccc(Br)cc1CNC(=O)C(C)n1nc(C)n2c(cc3occc32)c1=O (stereo not given)	x	x	x	0%	x
CCOc1ccc2[nH]c(=O)c(CN(Cc3ccc(C)cc3)C(=O)N3CCCC3)cc2c1	-7%	1	-10%	32µM*	-7%
C/C(=N\NC(N)=O)c1ccccc1	2%	7	-14%	x	10%
CC(C)CNC(=O)CSc1ccc(Cl)cc1	10%	3	1%	25µM*	-4%
CCC(C)Nc1nc(Cl)nc(NCCOc2ccccc2)n1 (stereo not given)	19%	4	-1%	28µM*	0%
N#Cc1c(C(F)(F)F)cc(-c2ccco2)nc1SCc1ccccn1	x	u	-4%	32µM*	-1%
O=C1CN(C(=O)c2ccccc2F)C(c2ccccc2)c2cc(F)ccc2N1 (stereo not given)	-3%	-1	-24%	-3%	2%
CC1(C)Cc2nc3oc4c(NCCCN5CCOCC5)ncnc4c3cc2CO1	4%	-1	x	x	1%
CCOc1ccccc1N=Cc1c(O)c2ccccc2oc1=O	x	0	-23%	0%	-12%
SMILES	p53 reactivator	Menin MLL FP FL	Menin MLL FP TR	ClpP mod	CXXC DNA block
O=C(O)Cc1c(Cl)ccc(Cl)c1Cl	x	2	4%	x	x
O=C(Nc1ccccc1-c1cn2c(CN3CCNCC3)csc2n1)c1cnc2ccccc2n1	x	x	x	-1%	x
Cc1nc(N)c(C#N)c(-c2ccccc2Cl)c1C	-2%	-1	6%	u	2%
CCCCCCCCCCCCCCCC(=O)N[C@@H](COP(=O)(O)O)C(=O)O	x	0	u	x	x
Cc1cc2c(c(=O)n1CCN(C)C)C(c1ccncc1)C(C#N)=C(N)O2 (stereo not given)	u	0	25%	2.5µM*	10%
SCc1nc2ccccc2[nH]1	x	x	x	-14%	x
OCCCc1cn(Cc2ccccc2)c2ccccc12	8%	-1	-7%	18µM*	2%
CCn1cc(C(=O)NCCc2ccc(OC)c(OC)c2)c(=O)c2cc(S(=O)(=O)N3CCOCC3)ccc21	0%	0	16µM*	-1%	8%
O=C(NCCc1cccs1)c1ccc(Cn2c(SCc3ccccc3)nc3cccnc32)cc1	x	x	x	4%	x
N#Cc1c(-c2ccco2)cc(-c2ccc(F)cc2)nc1N	3%	13	u	35µM*	0%
Cc1cccc(C(=O)NCc2cn3cccc(C)c3n2)c1	x	x	x	-6%	x
CCCS(=O)(=O)Nc1cc(-c2cn3cccc(C)c3n2)ccc1C	x	x	x	4%	x
O=C(Cn1cnc2ccccc2c1=O)c1ccc2ccccc2c1	x	3	12%	32µM*	4%
Cc1cc(=O)[nH]c(SCc2cccc3cccnc23)n1	-5%	5	-6%	x	-4%
CNc1ccc(/C=C/c2ccnc3ccccc23)cc1	x	x	x	1%	x
COc1ccc(-c2ccc3nnc(SCC(=O)NCC4CCCO4)n3n2)cc1 (stereo not given)	-1%	x	x	u	x
CCN1CCN(C(=O)CCCCCn2c(=O)[nH]c3cc(C(=O)OC)ccc3c2=O)CC1	-2%	6	-1%	25µM*	-1%
CC(Sc1ncc(S(=O)(=O)c2ccc(C(C)C)cc2)c(N)n1)C(=O)Nc1ccccc1 (stereo not given)	x	x	x	-5%	x
CCC1(CC)NC(=S)NC1=S	x	x	x	28µM*	x
O=C(Cn1c(=O)n(CC2CCCO2)c(=O)c2ccccc21)Nc1cccc(Cl)c1 (stereo not given)	x	x	x	-11%	x
CCP(=O)(c1ccccc1)C(C)(C)O (stereo not given)	-3%	0	34%	16µM*	3%
Cc1cc(C=O)cc(C)c1[N+](=O)[O-]	x	x	x	1%	x
COc1ccc(N2CCN(CCNC(=O)CCCn3c(=O)[nH]c4cc(Cl)ccc4c3=O)CC2)cc1	-4%	2	19%	28µM*	9%
CN(C)C=Nc1ncc2c3ccccc3n(Cc3ccccc3)c2c1C#N	0%	3	-14%	32µM*	-10%

High-throughput results as filed in PubChem.
